tim23-1 inh – tim23-1 yeast growth inhibition. S. cerevisiae tim23-1 growth, BacTiter-Glo luminescence, 24 h. inhibition, % at 20 µM. 330,000 compounds, 1.3% hits. AID 463212;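 active = growth inhibition of the mutant yeast at or above 50%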;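 also: temperature-sensitive mutant grown at 25 °C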
TIM10 inh – TIM10 yeast growth inhibition. AID 463195. inhibition, % at 10 µM. S. cerevisiae TIM10 strain growth, BacTiter-Glo luminescence, 24 h. 330,000 compounds, 1.4% hits;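 active = inhibition of 40% or more at the single tested concentration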;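 also: wild-type TIM10 isogenic control strain grown at permissive 25 °C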
PfHsp90 set2 – inhibits growth of yeast expressing Plasmodium falciparum Hsp90; S. cerevisiae expressing PfHsp90, BacTiter-Glo ATP, 48 h; yeast lacking PDR1 and PDR3 efflux regulators; inhibition, % at 9.4 µM; 310,000 compounds, 0.32% hits;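 active = every replicate shows inhibition above about 80%, whatever the replicate mean, limit read from the data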
tim10-1 inh – tim10-1 yeast growth inhibition; S. cerevisiae tim10-1 ts strain growth, BacTiter-Glo, 24 h; inhibition, % at 20 µM; 330,000 compounds, 2.2% hits;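 active = inhibition of at least 40%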;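 also: mutant grown at 25 °C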
NALP1 yeast inh – NALP1 inhibition | inhibition, % at 10 µM | AID 2071 | S. cerevisiae NALP1/ASC/caspase-1 growth, X-gal OD620, 72 h | 280,000 compounds, 0.61% hits; in the data active = inhibition mostly above about 24%, no sharp cut-off; inactive = mostly below about 32%
SKKanGAS inh – blocks kanamycin growth of S. pyogenes SKKanGAS strain | inhibition, % at 7.5 µM | BacTiter-Glo, 6 h | 300,000 compounds, 1.3% hits | AID 1662;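 active = mean replicate score, as percent of positive control median, at least 50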;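 also: strain carries kanamycin resistance gene driven by streptokinase promoter and grows in 40 µg/ml kanamycin; loss of luminescence reflects streptokinase promoter inhibition or plain growth inhibition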
tim10-1 confirm – confirmation of tim10-1 mutant yeast growth inhibitors | shares compounds with tim10-1 inh | S. cerevisiae tim10-1 ts strain growth, BacTiter-Glo, 24 h | inhibition, % at 20 µM | 7,400 compounds, 56% hits | AID 463213;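 active = inhibition of yeast growth at or above a set limit in either of two repeat tests at 20 µM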;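 also: tim10-1 mutant grown at permissive 25 °C to find synthetic lethal compounds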
TIM10 conf – TIM10 yeast growth inhibition, confirmed; 4,600 compounds, 63% hits; AID 463215; S. cerevisiae tim10 strain growth, BacTiter-Glo luminescence, 24 h; shares compounds with TIM10 inh; inhibition, % at 10 µM;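 active = inhibition of yeast growth at or above a set limit in either of two replicates at 10 µM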; also: this counterscreen used the strain with wild-type TIM10
Each line names hits and unclear results; the compound was inactive in the other large screens (follow-up assays come after a bar, where shown). Shown are actives, neighbours in structure and some others; about 4.8% of the full set was active somewhere.

CCOC(=O)c1cccc(NC(=O)Nc2cc(OC)ccc2OC)c1	TIM10 inh 40, tim10-1 inh 41 | tim10-1 confirm inactive | TIM10 conf inactive
CC(C)(C)OC(=O)NCC12C=CC(O1)C1C(=O)N(Cc3ccccc3)C(=O)C12 (stereo not given)	none
FC(F)(F)Oc1ccc(NC(=S)Nc2ccc(OC(F)(F)F)cc2)cc1	TIM10 inh 57.0, tim10-1 inh 50.0, SKKanGAS inh 71.7 (no result: NALP1 yeast inh) | tim10-1 confirm 62.4 | TIM10 conf 70.5
O=C(c1ccccc1Cl)N(Cc1ccc(Br)cc1)N1C(=O)CCCC1=O	none
COc1cc(-c2nn3c(-c4ccco4)nnc3s2)cc(OC)c1OC	none (no result: tim23-1 inh, TIM10 inh, PfHsp90 set2, tim10-1 inh, SKKanGAS inh)
Cc1cccc(OCCCOc2cccc3cccnc23)c1C	TIM10 inh 47, tim10-1 inh 46, SKKanGAS inh 58 | tim10-1 confirm inactive | TIM10 conf 39
CCOC(=O)c1c(Nc2ccccc2)sc(/C=C2\C=Nc3ccccc32)c1O	none
COc1ccc(-n2c(=O)c3c4c(sc3n3c(=S)[nH]nc23)CCCC4)cc1	TIM10 inh 48.2 | tim10-1 confirm 37.3 | TIM10 conf inactive
CN1C(=O)C2(C(C#N)=C(N)N(c3cc(Cl)cc(Cl)c3)C3=C2C(=O)CC(C)(C)C3)c2ccccc21 (stereo not given)	none
CNc1ccc(/C=C2\CSc3ccccc3C2=O)cc1[N+](=O)[O-]	TIM10 inh 46.5, tim10-1 inh 44.7 (no result: PfHsp90 set2) | tim10-1 confirm 40.4 | TIM10 conf inactive
COc1ccccc1CC(=O)O/N=C(\N)Cc1cccc2ccccc12	TIM10 inh 56, tim10-1 inh 67 (no result: PfHsp90 set2) | tim10-1 confirm 53 | TIM10 conf 62
O=C(Nc1ccc(Cl)c(Cl)c1)c1ccc(Cl)c(Cl)c1	none
O=C(NN=Cc1c(O)ccc2ccccc12)c1ccc2c(c1)OCO2	none (no result: NALP1 yeast inh, SKKanGAS inh)
O=C(Oc1c(CN2CCOCC2)cc(Cl)c2cccnc12)c1cccs1	TIM10 inh 41.5, tim10-1 inh 46.9 | tim10-1 confirm 40.9 | TIM10 conf inactive
CCOc1cc(/C=N/NC(=O)c2cc(-c3cccnc3)nc3ccccc23)ccc1O	TIM10 inh 44, tim10-1 inh 45 | tim10-1 confirm 38 | TIM10 conf inactive
CCSc1nnc(-c2ccc(S(=O)(=O)NCc3cccs3)cc2)o1	TIM10 inh 45, tim10-1 inh 45 (no result: PfHsp90 set2, SKKanGAS inh) | tim10-1 confirm 50 | TIM10 conf 30
O=C(CNc1cccc(C(F)(F)F)c1)N/N=C/c1cccc(Br)c1	TIM10 inh 48.6, tim10-1 inh 43.6 | tim10-1 confirm inactive | TIM10 conf inactive
O=C(COC(=O)/C=C/c1ccc([N+](=O)[O-])cc1)Nc1ccc(F)cc1	none (no result: NALP1 yeast inh, SKKanGAS inh)
CC1=CCC2C(=O)N(c3ccc(C)cc3)C(=O)C2C1 (stereo not given)	none
COc1ccc(C(=O)Nc2ccc(S(=O)(=O)N3CCCC3)cc2)cc1	TIM10 inh 45, tim10-1 inh 55 | tim10-1 confirm inactive | TIM10 conf 33
COc1cccc(-c2nn3c(-c4ccco4)nnc3s2)c1	TIM10 inh 47, tim10-1 inh 52 | tim10-1 confirm 55 | TIM10 conf inactive
COc1ccc(OC)c(/C=C/C(=O)OCC(=O)NCc2ccccc2)c1	none (no result: NALP1 yeast inh, SKKanGAS inh)
O=C(NNS(=O)(=O)c1ccc(F)cc1)C1CC(c2cccnc2)=NO1 (stereo not given)	none
CC1=NN2C(=N)/C(=C\c3cc(C)n(-c4ccccc4)c3C)C(=O)N=C2S1	none
Cc1ccc(C(=O)O/N=C(\N)Cc2cccc3ccccc23)cc1	TIM10 inh 42, tim10-1 inh 49 | tim10-1 confirm 52 | TIM10 conf 73
c1ccc(Oc2nc(-c3ccccn3)nc3ccccc23)cc1	TIM10 inh 50.2, tim10-1 inh 43.4, SKKanGAS inh 109.1 (no result: PfHsp90 set2) | tim10-1 confirm inactive | TIM10 conf inactive
O=C(Nc1ccccc1F)c1ccc([N+](=O)[O-])s1	TIM10 inh 55.9, tim10-1 inh 44.8 | tim10-1 confirm 59.5 | TIM10 conf 63.6
O=C(COC(=O)Cc1c[nH]c2ccccc12)Nc1c(Cl)cccc1C(F)(F)F	none (no result: NALP1 yeast inh)
COc1ccc2cc3cc(C(=O)NCc4cccs4)oc3nc2c1	none (no result: PfHsp90 set2)
O=C(Nc1cccc2ccccc12)c1ccc([N+](=O)[O-])s1	none
S=C(NN=C1C2CC3CC(C2)CC1C3)Nc1ccccc1	TIM10 inh 51, tim10-1 inh 60 | tim10-1 confirm 46 | TIM10 conf inactive
Fc1ccc2c(c1)C(c1ccc(N3CCOCC3)cc1)=NNC(c1cccs1)=N2	TIM10 inh 54.7, tim10-1 inh 41.5 (no result: PfHsp90 set2) | tim10-1 confirm inactive | TIM10 conf 35.8
COc1ccc(S(=O)(=O)N2CCN(C(=O)c3cnc(C)cn3)CC2)cc1	none
COc1cccc(/C=N/NC(=O)CCc2ccccc2)c1	none
CC(C)C(C(=O)Nc1ccncc1)c1ccc(Cl)cc1 (stereo not given)	none
Cc1ccc(/C=C2\CCCC3=C2NC(=S)NC3c2ccc(C)cc2)cc1 (stereo not given)	none
NC(=O)N/N=C/c1sc(N2CCCCC2)nc1-c1cccs1	none (no result: NALP1 yeast inh)
COC(C/C=C\C(=O)[C@H](C)OCc1ccccc1)OC	TIM10 inh 42, tim10-1 inh 44 (no result: NALP1 yeast inh) | tim10-1 confirm 42 | TIM10 conf inactive
CCOC(=O)C1CCCN(C(=O)c2sc3nc(-c4ccc(F)cc4)cn3c2C)C1 (stereo not given)	TIM10 inh 55.7, tim10-1 inh 52.7 | tim10-1 confirm 48.3 | TIM10 conf 42.5
S=c1[nH]nc(-c2ccc(Br)cc2)n1Cc1ccccc1	TIM10 inh 46.4, tim10-1 inh 42.4 | tim10-1 confirm inactive | TIM10 conf 45.0
CCCC[n+]1ccn(-c2nc3ccccc3nc2[N-]S(=O)(=O)c2ccccc2)c1	none
Cn1c(=O)c2c(nc(CN3CCOCC3)n2CCN2CCOCC2)n(C)c1=O	none
CC1=NN(Cc2ccccc2)C(=O)C1C(c1ccc(Cl)cc1)C(C#N)C#N (stereo not given)	none
CC(=O)N(CCc1ccccc1C)Cc1cc2ccc(C)cc2[nH]c1=O	none
Cc1cc(C)c2nc3nc(C)c(C)cc3c(N)c2c1	TIM10 inh 80.9, tim10-1 inh 62.1 | tim10-1 confirm 71.4 | TIM10 conf 80.9
COc1ccc(C(C#N)=C2C=CC(=NO)C=C2)cc1	TIM10 inh 81.2, PfHsp90 set2 115.1, tim10-1 inh 50.5 (no result: NALP1 yeast inh) | tim10-1 confirm 54.5 | TIM10 conf 90.8
CC(/C=N/n1c(-c2ccccc2)n[nH]c1=S)=C\c1ccco1	TIM10 inh 44, tim10-1 inh 42 | tim10-1 confirm inactive | TIM10 conf 41
O=C(c1cccs1)N1CCN=C1SCc1cccnc1	none
COc1ccc(S(=O)(=O)N2CCCCC2)cc1NC(=O)c1cccs1	none
Cc1cc(C)c2c(=O)n(CC(=O)Nc3ccc(Br)c(C)c3)sc2n1	TIM10 inh 67, tim10-1 inh 72 | tim10-1 confirm 93 | TIM10 conf 94

Bioassay records: PubChem BioAssay, several laboratories
